PubChem BioAssay (NCATS)
A number with no mark means an inactive call. Results filed as inconclusive are left out. Entries that show only a call come without a potency. Calls of active or inactive are those of the source. Unless noted, calls follow the shape of the dose curve; as a rule, active = well fitted curve in the direction sought with a large enough effect; inconclusive = small, poorly fitted or top-dose-only effect, or another doubt; inactive = no such curve, though single readings can be large; an effect the other way counts as inactive or inconclusive.

Key:
[1] = AP1 Signaling Pathway (AID 357; active = well fitted curve in either direction with a large enough effect, not every such curve was filed as active;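 also: ME-180 reporter cells stimulated with EGF at its EC50 level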); settings: ME-180 AP-1-bla reporter, EGF-induced, beta-lactamase ratio, 5 h; at 7.69 µM (top of the series) unless noted
In short: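 A ratiometric CCF4 readout (405 nm excitation; 460 and 530 nm emission) quantified AP-1-driven beta-lactamase in ME-180 cells after 5 h with compound and EC50 EGF; AC50 values were derived for activators and inhibitors.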

[2] = target: Cytochrome P450 1A2 (Homo sapiens) (UniProt P05177); assay: p450-cyp1a2 (AID 410; calls by dose curve; also: potency is read from the fitted curve at half-maximal effect); settings: recombinant CYP1A2, luciferin-ME demethylation, luminescence; series mostly up to 11.4 µM
Sequence of Cytochrome P450 1A2 (Homo sapiens) (P05177 whole entry, looked up): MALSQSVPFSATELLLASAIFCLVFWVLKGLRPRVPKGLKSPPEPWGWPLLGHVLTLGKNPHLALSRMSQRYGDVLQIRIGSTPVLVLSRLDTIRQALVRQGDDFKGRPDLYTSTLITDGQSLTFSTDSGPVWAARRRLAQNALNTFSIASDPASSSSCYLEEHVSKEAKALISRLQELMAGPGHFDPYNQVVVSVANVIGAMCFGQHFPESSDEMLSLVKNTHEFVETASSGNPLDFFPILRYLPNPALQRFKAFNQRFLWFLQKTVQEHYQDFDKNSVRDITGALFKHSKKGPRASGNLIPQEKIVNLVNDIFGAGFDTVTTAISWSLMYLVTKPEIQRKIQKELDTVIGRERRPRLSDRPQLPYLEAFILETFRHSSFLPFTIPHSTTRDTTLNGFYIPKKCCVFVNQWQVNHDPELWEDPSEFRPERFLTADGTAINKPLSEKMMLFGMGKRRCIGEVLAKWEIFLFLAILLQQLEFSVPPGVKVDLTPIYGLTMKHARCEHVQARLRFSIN
In short: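 Luminescent demethylation readout: Luciferin-ME (100uM, equal to Km) turned over by 20nM CYP1A2 for 60 min at room temperature after NADPH regeneration addition, following 10 min compound preincubation. Normalization used 57 uM furafylline as full inhibition.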

[3] = NFAT Signaling Pathway (AID 444; active = well fitted curve in either direction with a large enough effect, not every such curve was filed as active;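 also: carbachol stimulus at about its EC50 of 1 µM final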); settings: Jurkat NFAT-bla M1, carbachol, beta-lactamase ratio, 5 h; at 7.69 µM (top of the series) unless noted
In short: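 Jurkat cells with NFAT-driven β-lactamase reporter and co-expressed M1 receptor, stimulated with carbachol (final 1 uM, ~EC50), compound titration, 5 h at 37 °C. CCF4 loaded 1 h at RT; 460/530 nm ratio gave %activity and AC50.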

[4] = Stat Signaling Pathway (AID 446; active = well fitted curve in either direction with a large enough effect, not every such curve was filed as active;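 also: ME-180 cervical cancer cells given 40 pM IL-6 alongside compound; SIE-controlled beta-lactamase reporter measured as 460/530 nm FRET emission ratio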); settings: ME-180 (cervical carcinoma) SIE beta-lactamase reporter, IL-6 stimulated, 5 h; at 7.69 µM (top of the series) unless noted
In short: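 Overnight-plated ME-180 cells bearing a STAT Inducible Element beta-lactamase reporter; 5 h co-exposure to compound and 40 pM IL-6; values normalized to 300 pM IL-6 and 125 nM JAK inhibitor controls.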

[5] = target: Glucocorticoid receptor (Homo sapiens) (UniProt P04150); assay: GR-GFP Redistribution (AID 450;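 active = compounds whose dose series gives a full or clear partial fitted curve of increased nuclear translocation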; also: potency is read from the fitted curve at half-maximal effect); settings: U2OS GR-GFP nuclear translocation, laser cytometry, 2 h
Sequence of Glucocorticoid receptor (Homo sapiens) (P04150 whole entry, looked up, the tested form may be a part): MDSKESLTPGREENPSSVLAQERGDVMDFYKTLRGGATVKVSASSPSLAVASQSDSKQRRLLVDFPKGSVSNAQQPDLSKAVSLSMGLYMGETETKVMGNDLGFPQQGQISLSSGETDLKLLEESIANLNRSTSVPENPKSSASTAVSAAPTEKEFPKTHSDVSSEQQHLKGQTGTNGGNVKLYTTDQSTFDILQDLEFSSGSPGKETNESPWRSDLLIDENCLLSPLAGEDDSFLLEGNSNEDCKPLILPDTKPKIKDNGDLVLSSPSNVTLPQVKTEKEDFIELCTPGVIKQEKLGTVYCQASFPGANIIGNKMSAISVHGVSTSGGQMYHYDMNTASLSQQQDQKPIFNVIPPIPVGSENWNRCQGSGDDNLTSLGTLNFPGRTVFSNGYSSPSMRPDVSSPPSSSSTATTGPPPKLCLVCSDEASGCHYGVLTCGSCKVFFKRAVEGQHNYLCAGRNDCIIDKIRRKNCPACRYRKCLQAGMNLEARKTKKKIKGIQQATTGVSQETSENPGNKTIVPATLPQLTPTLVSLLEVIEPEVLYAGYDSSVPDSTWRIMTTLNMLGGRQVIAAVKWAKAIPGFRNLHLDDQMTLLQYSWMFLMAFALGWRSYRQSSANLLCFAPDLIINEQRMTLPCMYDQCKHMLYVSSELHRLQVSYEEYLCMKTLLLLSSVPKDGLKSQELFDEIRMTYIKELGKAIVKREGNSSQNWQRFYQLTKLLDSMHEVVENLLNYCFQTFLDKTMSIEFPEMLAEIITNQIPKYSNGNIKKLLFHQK

[6] = target: Glucocorticoid receptor (Homo sapiens) (UniProt P04150); assay: GR-EFC Redistribution (AID 451; calls by dose curve; also: potency is read from the fitted curve at half-maximal effect); settings: CHO-K1 GR-EFC translocation, beta-gal luminescence, 2 h
In short: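 CHO-K1 cells expressing nuclear EA and GR-ED fragments of b-gal; compounds titrated up to 46 uM final, 2 h at 37 C. GR nuclear translocation read as complemented b-gal luminescence after 1 h RT detection.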

[7] = target: Mitogen-activated protein kinase 10 (Mus musculus) (UniProt Q61831); assay: JNK3 AlphaScreen Assay (AID 530; active = well fitted curve in either direction with a large enough effect, not every such curve was filed as active;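 also: kinase came from lysate of stimulated human HepG2 cells; signal reports phosphorylation of biotinylated GST-cJun 1-79 at Ser73 with 10 µM ATP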); settings: JNK3 lysate, c-Jun phosphorylation; series mostly up to 11.4 µM
In short: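 Activity was read by AlphaScreen after JNK3-containing HepG2 lysate (cytokine pre-activated) phosphorylated biotinylated GST-cJun with 10 uM ATP at room temperature. Phospho-Ser73 cJun antibody with Protein-A acceptor beads provided detection.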

[8] = target: 3',5'-cyclic-AMP phosphodiesterase 4B (Homo sapiens) (UniProt Q07343); assay: qHTS Assay for Inhibitors of PDE-IV (AID 607; active = well fitted activation curve with a large enough effect in the main read-out, with a control signal flat, not every such curve was filed as active); settings: HEK293 ACTOne CNG channel cells, membrane potential fluorescence; series mostly up to 22.9 µM
Sequence of 3',5'-cyclic-AMP phosphodiesterase 4B (Homo sapiens) (Q07343 whole entry, looked up): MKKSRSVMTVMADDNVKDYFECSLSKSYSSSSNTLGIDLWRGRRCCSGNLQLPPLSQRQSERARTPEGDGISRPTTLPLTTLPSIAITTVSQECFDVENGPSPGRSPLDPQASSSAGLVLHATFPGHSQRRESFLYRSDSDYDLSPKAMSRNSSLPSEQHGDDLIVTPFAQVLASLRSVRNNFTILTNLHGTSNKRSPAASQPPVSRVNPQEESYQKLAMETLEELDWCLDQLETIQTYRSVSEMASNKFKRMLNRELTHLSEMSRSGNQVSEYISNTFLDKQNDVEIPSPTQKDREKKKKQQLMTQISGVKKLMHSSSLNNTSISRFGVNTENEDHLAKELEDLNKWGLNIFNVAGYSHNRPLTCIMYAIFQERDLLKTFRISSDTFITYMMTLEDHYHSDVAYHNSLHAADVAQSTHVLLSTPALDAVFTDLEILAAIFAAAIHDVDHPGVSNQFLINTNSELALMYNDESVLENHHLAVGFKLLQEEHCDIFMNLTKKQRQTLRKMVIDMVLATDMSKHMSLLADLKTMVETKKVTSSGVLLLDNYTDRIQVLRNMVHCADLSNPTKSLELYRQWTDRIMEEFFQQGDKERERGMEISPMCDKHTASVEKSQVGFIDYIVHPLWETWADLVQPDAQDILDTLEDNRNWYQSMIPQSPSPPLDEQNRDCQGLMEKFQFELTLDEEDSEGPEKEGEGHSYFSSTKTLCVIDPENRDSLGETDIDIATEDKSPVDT
In short: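 Live HEK293 cells with a modified cyclic nucleotide-gated (CNG) channel report intracellular cAMP via membrane-potential dye fluorescence (ex 535/em 590 nm). Endogenous PDE-IV was targeted. Compounds were tested at up to 22.9 uM final; RO 20-1724 100 uM served as control.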

[9] = target: Cytochrome P450 2C9 (Homo sapiens) (UniProt P11712); assay: qHTS Assay for Inhibitors and Substrates of Cytochrome P450 2C9 (AID 883); settings: recombinant CYP2C9, luciferin-H luminescence, 60 min; series mostly up to 11.4 µM; also: nearly all actives have a fitted effect of over 60% in size
In short: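 10nM CYP2C9 + 100uM Luciferin-H (=KM), 25mM KPO4; cpd 10 min 37C; NADPH regen, 60 min 37C; stop/detect with P450 Glo-Buffer 20 min; luminescence. Norm. to 57uM sulphaphenazole as full inhibition.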

[10] = target: Cytochrome P450 2D6 (Homo sapiens) (UniProt P10635); assay: qHTS Assay for Inhibitors and Substrates of Cytochrome P450 2D6 (AID 891); settings: recombinant CYP2D6, luciferin-ME EGE luminescence; series mostly up to 11.4 µM;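 also: luciferin methyl ether substrate demethylated by CYP2D6 with NADPH regeneration; nearly all actives have a fitted effect of over 60% in size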
Sequence of Cytochrome P450 2D6 (Homo sapiens) (P10635 whole entry, looked up): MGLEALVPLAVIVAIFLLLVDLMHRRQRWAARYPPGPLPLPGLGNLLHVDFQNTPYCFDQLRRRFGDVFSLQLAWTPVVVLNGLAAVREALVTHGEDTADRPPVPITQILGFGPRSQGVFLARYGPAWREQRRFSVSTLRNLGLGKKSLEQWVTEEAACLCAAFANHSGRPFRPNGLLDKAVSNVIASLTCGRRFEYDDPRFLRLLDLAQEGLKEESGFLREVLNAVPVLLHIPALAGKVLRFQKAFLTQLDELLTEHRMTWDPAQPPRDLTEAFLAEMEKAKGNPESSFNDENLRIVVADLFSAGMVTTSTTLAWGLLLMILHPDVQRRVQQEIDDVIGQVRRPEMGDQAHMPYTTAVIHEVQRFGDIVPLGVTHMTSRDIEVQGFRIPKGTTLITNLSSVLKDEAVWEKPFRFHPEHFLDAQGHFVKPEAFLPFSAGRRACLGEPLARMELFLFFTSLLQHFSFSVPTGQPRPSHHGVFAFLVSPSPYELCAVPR
In short: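 Luminescent read-out of luciferin formed by 5 nM human CYP2D6 demethylating 30 uM Luciferin-ME EGE (Km level) over 60 min at room temperature after NADPH regeneration addition. Data normalized to full inhibition by 1.43 uM quinidine.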

[11] = target: Cytochrome P450 2C19 (Homo sapiens) (UniProt P33261); assay: qHTS Assay for Inhibitors and Substrates of Cytochrome P450 2C19 (AID 899); settings: recombinant CYP2C19, luciferin-H EGE luminescence; series mostly up to 11.4 µM; also: nearly all actives have a fitted effect of over 60% in size
In short: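 Luminescent read-out of luciferin formed from Luciferin-H EGE (10uM, equal to KM). Enzyme 5nM in 50mM KPO4; compound added, 10 min at 37C, then NADPH regenerating system for 60 min at 37C. Full inhibition defined by 57uM ketoconazole.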

[12] = target: Guanine nucleotide-binding protein G(i) subunit alpha-1 (Homo sapiens) (UniProt P63096); assay: qHTS Assay for Inhibitors of RGS12 GoLoco Motif Activity (Green Fluorophore) (AID 879); settings: Galphai1/FITC-RGS12 GoLoco peptide, fluorescence polarization; series mostly up to 57.1 µM;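 also: negative values mean loss of peptide binding seen as reduced polarization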
Sequence of Guanine nucleotide-binding protein G(i) subunit alpha-1 (Homo sapiens) (P63096 whole entry, looked up): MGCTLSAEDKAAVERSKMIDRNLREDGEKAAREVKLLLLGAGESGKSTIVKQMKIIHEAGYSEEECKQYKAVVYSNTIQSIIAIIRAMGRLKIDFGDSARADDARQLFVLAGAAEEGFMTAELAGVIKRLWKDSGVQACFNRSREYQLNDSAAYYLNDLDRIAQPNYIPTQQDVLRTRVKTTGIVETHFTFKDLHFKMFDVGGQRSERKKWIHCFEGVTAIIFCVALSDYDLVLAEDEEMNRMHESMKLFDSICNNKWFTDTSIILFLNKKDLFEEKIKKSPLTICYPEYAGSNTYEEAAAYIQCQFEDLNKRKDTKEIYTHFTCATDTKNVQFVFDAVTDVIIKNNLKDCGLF
In short: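 A drop in FITC polarization marked displacement of the FITC-tagged RGS12 GoLoco peptide (10 nM) from Gαi1 (50 nM). Compounds were incubated 10 min at room temperature in Tris pH 7.5 buffer containing 150 mM NaCl, 0.1 mM GDP and 0.05% NP40; unlabeled peptide titration served as control.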

[13] = qHTS Assay for Identification of Small Molecule Agonists for Thrombopoietin (TPO) Signaling Pathway (AID 917); settings: TPO signaling pathway reporter cells, agonist qHTS, stimulated with TPO at its EC50; series mostly up to 38.5 µM
In short: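 Quantitative HTS for pathway activators: compounds were pin-transferred onto IL-3-starved Ba/F3 cells expressing human TPO receptor, TPO was added at its EC50 (26 pM final), and after 24 hrs at 37 C reporter luciferase was measured.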

[14] = target: Pyruvate kinase (Leishmania mexicana) (UniProt Q27686); assay: qHTS Validation Assay for Inhibitors of Leishmania Mexicana Pyruvate Kinase (AID 945); settings: purified L. mexicana pyruvate kinase, enzyme activity, E451W mutant enzyme; series mostly up to 57.5 µM
Sequence of Pyruvate kinase (Leishmania mexicana) (Q27686 2-499 E452W): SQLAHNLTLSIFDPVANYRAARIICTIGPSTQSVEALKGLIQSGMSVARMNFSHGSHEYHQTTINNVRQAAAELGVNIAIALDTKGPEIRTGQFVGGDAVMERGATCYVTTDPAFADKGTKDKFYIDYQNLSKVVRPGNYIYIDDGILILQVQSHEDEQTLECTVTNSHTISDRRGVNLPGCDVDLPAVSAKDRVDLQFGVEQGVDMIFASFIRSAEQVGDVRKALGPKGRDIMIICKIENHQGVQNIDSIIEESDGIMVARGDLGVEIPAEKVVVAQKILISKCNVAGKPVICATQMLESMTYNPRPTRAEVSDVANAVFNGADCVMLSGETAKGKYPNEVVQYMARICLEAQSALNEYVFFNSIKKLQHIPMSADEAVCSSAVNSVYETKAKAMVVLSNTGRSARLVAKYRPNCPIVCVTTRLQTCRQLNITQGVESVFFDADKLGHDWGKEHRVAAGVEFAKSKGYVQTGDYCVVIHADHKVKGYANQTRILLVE
In short: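 qHTS eight-point titrations against 0.2 nM LmPYK (E451W) in imidazole buffer pH 7.2 with 0.5 mM PEP, 0.1 mM ADP; 1 h, room temperature. Readout: PKLight luminescence, normalized to neutral DMSO wells.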

[15] = target: Pyruvate kinase PKM (Homo sapiens) (UniProt P14618); assay: qHTS Assay for Activators of Human Muscle Pyruvate Kinase (AID 954; active = well fitted curve in the direction sought with a large enough effect, not every such curve was filed as active); settings: purified human muscle pyruvate kinase, luciferase-coupled luminescence, 1 h; series mostly up to 57.5 µM
Sequence of Pyruvate kinase PKM (Homo sapiens) (P14618 whole entry, looked up): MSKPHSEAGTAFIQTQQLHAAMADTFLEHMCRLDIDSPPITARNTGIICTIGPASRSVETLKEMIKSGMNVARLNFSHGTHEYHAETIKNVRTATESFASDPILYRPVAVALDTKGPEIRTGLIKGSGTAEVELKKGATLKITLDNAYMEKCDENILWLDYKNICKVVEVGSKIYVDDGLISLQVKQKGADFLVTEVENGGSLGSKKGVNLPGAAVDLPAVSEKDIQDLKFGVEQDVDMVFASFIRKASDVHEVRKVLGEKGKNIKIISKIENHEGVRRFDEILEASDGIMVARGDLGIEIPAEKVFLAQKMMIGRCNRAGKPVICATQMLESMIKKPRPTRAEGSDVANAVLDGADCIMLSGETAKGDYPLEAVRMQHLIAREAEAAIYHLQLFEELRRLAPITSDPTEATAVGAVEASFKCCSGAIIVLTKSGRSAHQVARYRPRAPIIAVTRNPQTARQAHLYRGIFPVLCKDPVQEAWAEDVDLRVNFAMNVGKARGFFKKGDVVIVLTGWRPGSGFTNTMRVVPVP
In short: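 Screening used highly purified human pyruvate kinase M2 under submaximal activity, with PEP at its Km and ADP below Km. After an hour at room temperature, ATP was read by luciferase luminescence.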

[16] = target: Alpha-galactosidase A (Homo sapiens) (UniProt P06280); assay: Counterscreen for Glucocerebrosidase Inhibitors: qHTS Assay for Human alpha-Galactosidase at pH 4.5 (AID 992); settings: purified enzyme, fluorogenic substrate; series mostly up to 76.9 µM
Sequence of Alpha-galactosidase A (Homo sapiens) (P06280 whole entry, looked up): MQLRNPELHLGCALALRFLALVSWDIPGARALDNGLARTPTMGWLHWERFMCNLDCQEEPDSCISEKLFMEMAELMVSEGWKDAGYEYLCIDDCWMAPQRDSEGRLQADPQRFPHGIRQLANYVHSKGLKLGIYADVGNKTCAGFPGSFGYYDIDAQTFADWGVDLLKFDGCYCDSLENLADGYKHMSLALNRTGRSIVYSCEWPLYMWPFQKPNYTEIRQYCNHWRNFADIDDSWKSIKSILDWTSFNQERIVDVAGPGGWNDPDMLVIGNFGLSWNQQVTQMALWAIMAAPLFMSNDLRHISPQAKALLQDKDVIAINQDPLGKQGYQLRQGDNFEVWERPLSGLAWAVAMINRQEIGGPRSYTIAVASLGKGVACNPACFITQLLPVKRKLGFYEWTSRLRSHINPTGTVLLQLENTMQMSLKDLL
In short: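 Each compound is preincubated briefly with 2 nM enzyme before substrate addition (80 uM); plates then sit 20 min at ambient temperature, are quenched with 1M NaOH/1M glycine, and read fluorometrically.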

[17] = target: alpha-glucosidase (Oryza sativa, rice) (UniProt Q653V4); assay: Counterscreen for Glucocerebrosidase Inhibitors: qHTS Assay for Rice alpha-Glucosidase at pH 5.0 (AID 997); settings: rice alpha-glucosidase enzyme activity; series mostly up to 76.9 µM
In short: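 Endpoint fluorogenic assay at pH 5.0: compounds (0.7 nM to 77 uM) titrated against 4 nM rice enzyme and 400 uM 4-MU-alpha-glucoside for 20 min at room temperature; NaOH/glycine stop, read ex 365/em 440 nm, Hill-fitted AC50.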

[18] = target: Muscarinic acetylcholine receptor M1 (Rattus norvegicus) (UniProt P08482); assay: qHTS Assay for Antagonists of Acetylcholine Muscarinic M1 Receptor: Kinetic Measurement of Intracellular Calcium Response (AID 943); settings: M1-expressing cells, kinetic intracellular calcium fluorescence; series mostly up to 35.3 µM;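 also: Fluo-4 calcium signal as peak divided by basal fluorescence over 4 min; nearly all actives have a fitted effect of over 75% in size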
Sequence of Muscarinic acetylcholine receptor M1 (Rattus norvegicus) (P08482 whole entry, looked up): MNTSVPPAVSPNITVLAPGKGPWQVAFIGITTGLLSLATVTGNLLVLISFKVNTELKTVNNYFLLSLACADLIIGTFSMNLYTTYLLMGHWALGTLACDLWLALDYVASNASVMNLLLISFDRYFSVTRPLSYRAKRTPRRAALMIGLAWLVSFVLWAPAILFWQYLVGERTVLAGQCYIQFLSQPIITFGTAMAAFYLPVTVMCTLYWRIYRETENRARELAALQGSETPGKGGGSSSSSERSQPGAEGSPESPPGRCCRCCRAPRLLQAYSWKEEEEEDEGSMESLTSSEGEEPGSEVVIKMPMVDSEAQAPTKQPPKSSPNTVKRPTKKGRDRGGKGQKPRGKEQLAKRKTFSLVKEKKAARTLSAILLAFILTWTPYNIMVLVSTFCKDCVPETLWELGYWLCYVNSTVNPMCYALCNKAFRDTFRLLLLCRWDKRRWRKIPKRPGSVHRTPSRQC
In short: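 Antagonism measured as reduction of carbachol-evoked (EC80, 100 nM final) calcium flux in rat M1-CHO cells after 10 min compound exposure. Fluo-4 signal read kinetically; ratio of maximal to basal fluorescence.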

[19] = target: Muscarinic acetylcholine receptor M1 (Rattus norvegicus) (UniProt P08482); assay: qHTS Assay for Antagonists of Acetylcholine Muscarinic M1 Receptor: Measurement of IP-One Response (AID 944); settings: CHO-M1 cells, IP-One HTRF, antagonist mode; series mostly up to 46.1 µM; also: nearly all actives have a fitted effect of over 75% in size
In short: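 IP1 accumulation measured via TR-FRET between d2-IP1 and Eu-cryptate anti-IP1 antibody after carbachol (200 nM, EC80) stimulation for 30 min; rat M1-transfected CHO cells received compound 10 min before agonist.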

[20] = target: Cytochrome P450 3A4 (Homo sapiens) (UniProt P08684); assay: qHTS Assay for Activators of Cytochrome P450 3A4 (AID 885); settings: recombinant CYP3A4, Luciferin-PPXE luminescence, 60 min; series mostly up to 11.4 µM; also: nearly all actives have a fitted effect of over 65% in size; also: potency is read from the fitted curve at half-maximal effect
In short: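 Using 20nM recombinant human CYP3A4 in potassium phosphate (200mM), substrate Luciferin-PPXE at 25uM, luminescent luciferin detection followed a 60-min RT NADPH reaction; data scaled to 57 uM ketoconazole.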

Row | Compound | activity change, negative = inhibition [1] | Potency [2] | activity change, negative = inhibition [3] | activity, negative = inhibition [4] | Potency [5] | Potency [6] [µM] | Potency [7] | Potency [8] | Potency [9] | Potency [10] | Potency [11] | outcome [12] | outcome [13] | outcome [14] | outcome [15] | outcome [16] | Potency [17] | Potency [18] | Potency [19] | Potency [20]
1 | O=C(O)CCC/C=C\C[C@H]1[C@@H](/C=C\[C@@H](O)C2Cc3ccccc3C2)[C@H](F)C[C@H]1O | -14.7% [at 38 µM] | inactive | 14.3% [at 38 µM] | 9.41% [at 38 µM] | > 46 µM | > 46 | inactive | inactive | inactive | inactive | inactive |  |  |  |  |  |  |  |  | 
2 | CC1=C(\C=C/C(C)=C/C=C\C(C)=C\C(=O)Nc2ccc(O)cc2)C(C)(C)CCC1 | -16.4% [at 38 µM] | inactive | -17.1% [at 38 µM] | -11.2% [at 38 µM] | > 46 µM | > 46 | inactive | inactive |  | inactive |  |  |  |  |  |  |  |  |  | 
3 | Nc1nc(N)c2nc(CNc3ccc(C(=O)N[C@H](CCC(=O)O)C(=O)O)cc3)cnc2n1 | 1.47% [at 38 µM] | inactive | 13.5% [at 38 µM] | -0.643% [at 38 µM] | > 46 µM | > 46 | inactive | inactive |  |  |  | inactive | inactive | inactive | inactive | inactive | inactive |  |  | 
4 | Nc1nc2c(nc(Br)n2[C@@H]2O[C@H]3COP(=O)(O)O[C@@H]3[C@H]2O)c(=O)[nH]1 | 8.86% [at 38 µM] | inactive | -0.742% [at 38 µM] | -10.7% [at 38 µM] | 12.1 µM (active) | > 46 | inactive | inactive |  |  |  | inactive | inactive | inactive | inactive | inactive | inactive | inactive | inactive | 
5 | COc1ncc2nc(-c3cc(F)cc(F)c3)c(=O)n(C3CC3)c2n1 | 5.87% | 1.58 µM (active) | -2% | -19.2% | > 9.22 µM | > 46 | inactive | inactive |  |  |  |  |  |  |  |  |  |  |  | inactive
6 | COc1cc([C@@H](O)CO)ccc1OS(=O)(=O)O | 6.76% [at 38 µM] | inactive | 4.87% [at 38 µM] | 7.18% [at 38 µM] | > 46 µM | > 46 | inactive | inactive |  |  |  | inactive | inactive | inactive | inactive | inactive | inactive |  |  | 
7 | O=C(O)CCCCCC[C@@H]1C(=O)NC(=O)N1CC[C@@H](O)C1CCCCC1 | -8.86% [at 38 µM] | inactive | -9.7% [at 38 µM] | 3.65% [at 38 µM] | > 46 µM | > 46 | inactive | inactive | inactive | inactive | inactive |  |  |  |  |  |  |  |  | 
8 | [N-]=[N+]=Nc1ccc(C(=O)CSC[C@@H](NC(=O)CC[C@@H](N)C(=O)O)C(=O)NCC(=O)O)cc1 | -0.0447% [at 38 µM] | inactive | -3.2% [at 38 µM] | 10.6% [at 38 µM] | > 46 µM | > 46 |  | inactive |  |  |  | inactive | inactive | inactive | inactive | inactive | inactive | inactive | inactive | 
9 | CSc1ccc(NC(=O)Nc2cc(C)ccn2)cc1 | 0.23% | 0.501 µM (active) | -18.9% | -7.77% |  | > 9.22 | inactive | inactive |  |  |  |  |  |  |  |  |  |  |  | 
10 | CC[C@@H]1CN2CCc3cc(OC)c(OC)cc3[C@H]2C[C@@H]1C[C@@H]1NCCc2cc(OC)c(OC)cc21 | -110% [at 38 µM] (active) | inactive | -112% [at 38 µM] (active) | -52.6% [at 38 µM] (active) | > 46 µM | > 46 |  |  |  |  |  |  |  | inactive | inactive | inactive | inactive |  | inactive | 
11 | COc1cc2c(cc1OC)[C@H](c1ccccc1)CN(C)CC2 | -2.12% [at 38 µM] | inactive | -8.45% [at 38 µM] | 0.584% [at 38 µM] | > 46 µM | > 46 | inactive |  |  |  |  | inactive | inactive | inactive | inactive | inactive | inactive |  | inactive | 12.6 µM (active)
12 | OC[C@@H]1O[C@H](O)[C@@H](Cl)[C@H](O)[C@@H]1O | -0.164% [at 38 µM] | inactive | 4.5% [at 38 µM] | 14% [at 38 µM] | > 46 µM | > 46 |  | inactive |  |  |  | inactive | inactive | inactive | inactive | inactive | inactive | inactive | inactive | 
